# Where “and” joins values, the source holds several entries; their conditions need not be identical. Equal entries are not always repeated. Records with an inconclusive call do not appear. Calls of active or inactive are those of the source. Unless noted, the call rests on the fitted dose curve; in most records, active means well fitted inhibition curve with a large enough effect; inconclusive means small, poorly fitted or top-dose-only effect; inactive means flat fitted curve, though single readings scatter.
# Columns and labels:
# [1] = Drug repurposing screens with cells derived from glioblastoma tumor samples (AID 1345199); conditions: GBM patient neurospheres viability, ATP luminescence, 48 h; further: nearly all actives have a fitted effect of over 40% in size; further: potency means the concentration at half of the fitted maximal effect; on activity, negative = cell killing: on the % scale 0 is the no-effect control and ±100 the full control effect
# Outline: (§1)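 Primary testing used CD133+ neurospheres from four GBM patients, seven concentrations, 48 h exposure and ATP-based viability; confirmation added three slower-growing patient lines.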
# astro = control astrocytes; assay: as above; conditions: viability, ATP luminescence, 48 h; series mostly up to 45.9 µM
# Outline: as §1
# [2] = qHTS assay for small molecule activators of the human pregnane X receptor (PXR) signaling pathway (AID 720659; call rule not given here; further: 0% is about no effect); conditions: DPX-2 HepG2 CYP3A4-luciferase, 24 h; series mostly up to 92.3 µM
# [3] = molecular target: Nuclear receptor subfamily 1 group I member 2 (Rattus norvegicus) (UniProt Q9R1A7); assay: qHTS assay for small molecule activators of the rat pregnane X receptor (rPXR) signaling pathway (AID 651751; call rule not given here; further: 0% is about no effect); conditions: rPXR reporter cells, luciferase (One-Glo), 24 h
# [4] = at 45.9 µM (top of the series), tumour line B
# [5] = at 45.9 µM (top of the series), tumour line D
# [6] = at 46.1 µM (top of the series), tumour line C
# Chain of Nuclear receptor subfamily 1 group I member 2 (Rattus norvegicus) (Q9R1A7 whole entry, looked up): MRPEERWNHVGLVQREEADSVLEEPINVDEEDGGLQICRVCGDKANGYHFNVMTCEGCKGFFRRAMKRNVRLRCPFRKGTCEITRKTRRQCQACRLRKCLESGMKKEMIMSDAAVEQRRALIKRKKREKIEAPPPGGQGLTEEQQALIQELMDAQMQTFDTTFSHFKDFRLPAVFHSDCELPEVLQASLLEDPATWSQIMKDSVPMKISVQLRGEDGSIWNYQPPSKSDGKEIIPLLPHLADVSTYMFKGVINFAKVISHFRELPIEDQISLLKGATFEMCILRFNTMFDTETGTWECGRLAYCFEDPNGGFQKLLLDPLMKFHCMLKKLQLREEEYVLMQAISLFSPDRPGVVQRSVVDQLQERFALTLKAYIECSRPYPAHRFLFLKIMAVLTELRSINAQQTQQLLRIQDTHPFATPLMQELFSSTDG
smiles,measurement,setting,value
[O-][N+](=Nc1ccccc1)c1ccccc1,"activity, negative = cell killing",[1]; [4],-12.7% (inactive)
same,"activity, negative = cell killing",[1]; [5],-9.27% (inactive)
same,"activity, negative = cell killing",[1]; [6],-6.88% (inactive)
same,Potency,astro,inactive
same,outcome,[2],inactive
C=CC(C)(O)CC/C=C(\C)CCC=C(C)C (configuration not stated),"activity, negative = cell killing",[1]; [4],-7.36% (inactive)
same,"activity, negative = cell killing",[1]; [5],-9.56% (inactive)
same,"activity, negative = cell killing","[1]; at 46 µM (top of the series), tumour line A",-15.8% (inactive)
same,Potency,astro,inactive
same,max response,[3],14.8% (inactive)
CO/N=C(/C(=O)N[C@@H]1C(=O)N2C(C(=O)O)=C(COC(N)=O)CS[C@H]12)c1ccco1,"activity, negative = cell killing",[1]; [4],3.13% (inactive) and -9.26% (inactive)
same,"activity, negative = cell killing",[1]; [5],-9.35% (inactive) and -16.7% (inactive)
same,"activity, negative = cell killing",[1]; [6],6.13% (inactive) and -0.48% (inactive)
same,Potency,astro,inactive
same,max response,[3],-2.68% (inactive)
same,outcome,[2],inactive
CC(C)(C)CC(C)(C)c1ccc(OCCO)cc1,"activity, negative = cell killing",[1]; [4],-26.2% (inactive)
same,"activity, negative = cell killing",[1]; [6],-20.5% (inactive)
same,Potency,[1]; tumour line D,10 µM (active)
same,Potency,astro,35.5 µM (active)
same,max response,[3],-14.4% (inactive)
CCSc1ccc2c(c1)N(CCCN1CCN(C)CC1)c1ccccc1S2,"activity, negative = cell killing","[1]; at 20 µM (top of the series), tumour line C",-10.8% (inactive)
same,"activity, negative = cell killing","[1]; at 21.2 µM (top of the series), tumour line B",-0.856% (inactive)
same,Potency,[1]; tumour line A,6.31 µM (active)
same,Potency,astro,inactive
Oc1cc(O)cc(O)c1,"activity, negative = cell killing",[1]; [4],-4.88% (inactive)
same,"activity, negative = cell killing",[1]; [5],-12.8% (inactive)
same,"activity, negative = cell killing",[1]; [6],-10.5% (inactive)
same,Potency,astro,inactive
FC(F)(F)COCC(F)(F)F,"activity, negative = cell killing",[1]; [4],-8.9% (inactive)
same,"activity, negative = cell killing",[1]; [5],-17.5% (inactive)
same,"activity, negative = cell killing",[1]; [6],-24.2% (inactive)
same,Potency,astro,inactive
NCCO/C=C/[C@H](N)C(=O)O,"activity, negative = cell killing",[1]; [4],-6.64% (inactive)
same,"activity, negative = cell killing",[1]; [5],5.28% (inactive)
same,"activity, negative = cell killing",[1]; [6],26.3% (inactive)
same,Potency,astro,inactive
same,max response,[3],-1.31% (inactive)
CN[C@H](CC(C)C)C(=O)N[C@H]1C(=O)N[C@@H](CC(N)=O)C(=O)N[C@H]2C(=O)N[C@H]3C(=O)N[C@H](C(=O)N[C@@H](C(=O)O)c4cc(O)cc(O)c4-c4cc3ccc4O)[C@H](O)c3ccc(c(Cl)c3)Oc3cc2cc(c3O[C@@H]2O[C@H](CO)[C@@H](O)[C@H](O)[C@H]2O[C@H]2C[C@](C)(N)C(O)[C@H](C)O2)Oc2ccc(cc2Cl)[C@H]1O (some centres not stated),"activity, negative = cell killing",[1]; [4],-21.4% (inactive) and -13.5% (inactive)
same,"activity, negative = cell killing",[1]; [5],-14.4% (inactive) and -8.53% (inactive)
same,"activity, negative = cell killing",[1]; [6],-11% (inactive) and 8.66% (inactive)
same,Potency,astro,inactive

# — PubChem BioAssay (NCATS)
